Bioassay records from PubChem BioAssay.
ALOX12 inh: inhibitors of human 12S-lipoxygenase ALOX12. P18054. purified 12hLO, xylenol orange hydroperoxide absorbance. Potency, µM (top dose mostly 108 µM), for the others: at the highest dose activity change, negative = inhibition, most hits filed as inhibitors. 580,000 compounds, 1.1% hits; note: potency is the fitted concentration of half-maximal effect
Target sequence (P18054 whole entry, looked up): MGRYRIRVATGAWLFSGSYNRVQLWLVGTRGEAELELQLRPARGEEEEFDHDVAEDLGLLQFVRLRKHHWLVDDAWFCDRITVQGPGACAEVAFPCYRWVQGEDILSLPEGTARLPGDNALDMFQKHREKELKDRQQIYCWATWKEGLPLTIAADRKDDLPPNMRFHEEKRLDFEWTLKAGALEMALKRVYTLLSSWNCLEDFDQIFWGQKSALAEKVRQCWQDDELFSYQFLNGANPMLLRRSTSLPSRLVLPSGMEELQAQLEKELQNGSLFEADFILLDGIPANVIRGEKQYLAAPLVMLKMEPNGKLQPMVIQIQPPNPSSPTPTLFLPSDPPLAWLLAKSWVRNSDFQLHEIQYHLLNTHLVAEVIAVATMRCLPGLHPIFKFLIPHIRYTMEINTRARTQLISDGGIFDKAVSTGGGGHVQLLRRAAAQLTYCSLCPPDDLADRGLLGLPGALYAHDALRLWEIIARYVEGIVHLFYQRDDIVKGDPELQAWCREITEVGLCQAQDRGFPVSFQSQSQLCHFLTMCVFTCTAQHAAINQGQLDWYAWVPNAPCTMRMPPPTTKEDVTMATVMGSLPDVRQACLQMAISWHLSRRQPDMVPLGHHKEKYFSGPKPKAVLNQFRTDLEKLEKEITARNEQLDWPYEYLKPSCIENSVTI
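Hydroperoxide product was detected by ferrous iron/xylenol orange as the 573 to 405 nm absorbance ratio. Arachidonic acid at 40 uM (final) was turned over for 30 min at room temperature by 150 nM human 12hLO, pH 7.0 Hepes buffer, after 15 min compound preincubation.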
HT1080NT lethal: kills 2HG-producing HT-1080-NT fibrosarcoma cells; HT-1080-NT fibrosarcoma viability, CellTiter-Glo ATP luminescence, 48 h; Potency, µM (doses to about 46.1 µM), without a hit: at the highest dose activity, negative = less viability, most hits filed as cytotoxic; 360,000 compounds, 1.6% hits;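 note: NT is the 2HG producing partner of a matched IDH1 knockdown line; potency is the fitted concentration of half-maximal effect; 0% = DMSO-treated cells and -100% = media-only wells without cells; nearly all actives have a fitted effect of over 55% in size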
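Viability of the 2HG-overproducing fibrosarcoma line after 48 hours of compound exposure at 37 degrees C was determined by luminescence with CellTiter-Glo, and concentration-effect curves were then fitted and categorized.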
TDP1 cell noCPT: qHTS for Inhibitors of human tyrosyl-DNA phosphodiesterase 1 (TDP1): qHTS in cells in absence of CPT; DT40 Tdp1-/- hTDP1 cells, no CPT, ATP luminescence, 48 h; Potency, µM (titrated, usually from 46.2 µM), for the others: at the top dose activity change, negative = growth inhibition, most hits filed as inhibitors; 420,000 compounds, 15% hits; AID 686978, 2013; note: potency is the fitted concentration of half-maximal effect; nearly all actives have a fitted effect of over 55% in size
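Growth of hTDP1-complemented DT40 Tdp1-knockout cells is measured by ATP luminescence after at least 48 hr compound exposure at 37 °C, with DMSO substituting for the 20 nM CPT used in the parallel screen.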
HT1080 IDH1KD tx: toxicity to HT-1080 IDH1 knockdown cells (counter line) | AID 686971 | Potency, µM (highest dose often 46.1 µM), for the others: at the highest dose activity, negative = toxicity, usual class: cytotoxic | HT-1080 IDH1 knockdown viability, ATP luminescence, 48 h | 360,000 compounds, 2% hits;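 note: potency is the fitted concentration of half-maximal effect; 0% = DMSO wells and -100% = cell-free medium wells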
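HT-1080-IDH1KD cells (IDH1 knocked down), 750/well in RPMI with 5% FBS, treated with compound 48 h at 37 degrees C. Viability by CellTiter-Glo luminescence, normalised to DMSO and no-cell wells; concentration-response curves classed.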
TDP1 cell CPT: DT40-hTDP1 cell growth loss with CPT; chicken DT40 Tdp1-/-;hTDP1 cells + 20 nM CPT, ATP luminescence, 48 h; Potency, µM (top dose mostly 46.2 µM), without a hit: at the top dose activity change, negative = growth inhibition, most hits filed as inhibitors; 420,000 compounds, 12% hits; AID 686979; note: potency is the fitted concentration of half-maximal effect; nearly all actives have a fitted effect of over 55% in size
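Chicken DT40 Tdp1-/- cells stably complemented with human TDP1 were seeded at 400 cells/well in medium containing 20 nM camptothecin, exposed to pin-transferred compounds, and grown at 37 °C for at least 48 hr. Viability was read as ATP luminescence.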
IL-1B inflam inh: inhibitors of inflammasome signaling (IL-1 beta secretion) | THP-1 LPS/ATP IL-1B secretion, AlphaLISA, 16 h; active compounds read low | activity change, % at 57.5 µM | 360,000 compounds, 4.7% hits | AID 743279; in the data active = activity change below about -50%; inconclusive = mostly about -30% to -49%
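THP-1 cells pretreated 1 hr with compounds (up to 57.5 uM final), then stimulated with LPS (250 ng/mL final) plus ATP (1.25 mM final); secreted IL-1B measured by AlphaLISA after 16 hr, decreased signal indicating inhibition.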
The depositor's hits bear a star; ? = inconclusive; · = no result shown; [ ] = remark or other dose. Only a selection was taken, and hits are over-represented in it overall. Unless noted, calls come from the whole dose curve; as a rule, active = well fitted curve in the direction sought with a large enough effect; inconclusive = small, poorly fitted or top-dose-only effect, or another doubt; inactive = no such curve, though single readings can be large; an effect the other way counts as inactive or inconclusive. Unless noted, % is set by controls: 0 for no effect and ±100 for the full control effect.

SMILES	ALOX12 inh	HT1080NT lethal	TDP1 cell noCPT	HT1080 IDH1KD tx	TDP1 cell CPT	IL-1B inflam inh
COc1cccc(NC(=S)NC2CC3CCCC(C2)N3CC(C)C)c1 (stereo not drawn)	-9.1%	11.8%	16.4µM*	1.5%	?	-15.8
COc1ccc(/C=C2\CCC(C3CCCC3)C2=O)cc1Cn1cccn1 (stereo not drawn)	-18.6%	-1.1%	?	-7.6%	18.4µM*	-80.2*
CCn1cc(S(=O)(=O)c2ccccc2)c(=O)c2cc(F)c(N3CCCC3)cc21	-5.3%	·	?	·	20.6µM*	·
COc1cc2ccnc(Cc3cccc(OC)c3OC)c2cc1OC	-22.6%	-14.0%	13µM*	-28.7%	?	-23.9
CCn1c(=O)c(C(=O)Nc2ncccc2O)c(O)c2ccccc21	3.9%	-21.0%	-2.0%	-0.1%	13.2%	10.0
O=C(N/N=C/c1ccccc1O)C1CC(=O)N(c2ccc(Cl)cc2)C1 (stereo not drawn)	9.1%	?	3.66µM*	3.26µM*	7.31µM*	178.5
O=C(COc1cccc(-c2nnc3n2CCCC3)c1)Nc1ccc(Br)cc1	-0.6%	·	·	·	·	·
Cc1ccn2c(Nc3ccccc3)c(-c3c[nH]c4ccccc34)nc2c1	?	·	?	·	16.4µM*	·
CCOC(=O)c1c(Nc2cccc(C(=O)OC)c2)nnc(-c2ccccc2)c1-c1ccccc1	-29.3%	·	?	·	?	·
Cc1ccc(C(=O)Nc2ccc3ncnc(N4CCCC4)c3c2)s1	16.5%	·	·	·	·	·
COc1ccc(C2c3c(-c4ccccc4O)n[nH]c3C(=O)N2CCCO)cc1OC (stereo not drawn)	18.7%	·	·	·	·	·
O=C(NC1CC1)c1ccc2nnc(-c3ccc(F)cc3)n2c1	5.0%[12.5 µM]	·	·	·	·	·
CCNc1ccc(S(=O)(=O)N2CCOCC2)cc1NC(=O)Cc1c[nH]c2ccccc12	-21.0%	·	·	·	·	·
COc1ccccc1N(C)S(=O)(=O)c1ccc(C(=O)OCn2nnc3ccccc3c2=O)cc1	-8.1%	·	·	·	·	·
CC(=O)C(C(=O)Nc1c(C)cccc1C)N(Cc1ccco1)C(=O)C(=O)c1ccccc1 (stereo not drawn)	-20.3%	·	·	·	·	·
COc1cccc(C2=NN(C(=O)c3cccs3)C(c3ccc4nccnc4c3)C2)c1 (stereo not drawn)	-2.8%	·	·	·	·	·
O=C(CCc1ncc(-c2ccccc2Cl)o1)NCc1ccncc1	16.3%	·	·	·	·	·
CCC(C)(C)C1CCC2(CC1)NC(=O)N(CC(=O)N(C)Cc1ccc3c(c1)OCCO3)C2=O (stereo not drawn)	0.0%	4.0%	20.6µM*	11.7%	?	-17.4
CC(C)C[C@H]1CN([C@@H](Cc2ccccc2)CN2CCCC2CN2C(=S)NC[C@@H]2Cc2ccccc2)C(=S)N1CC1CCCCC1 (stereo partly drawn)	?	-2.9%	7.31µM*	13.1%	6.51µM*	-6.6
Cc1cccc(N2CCN(C(=O)CCNC(=O)Cn3ccc4ccccc4c3=O)CC2)c1C	-9.8%	-0.5%	14.6µM*	0.9%	?	12.6
CCc1nc2ccccc2c(=O)n1NC(=O)c1c(O)c2ccccc2[nH]c1=O	0.0%	10.9%	18.4µM*	6.8%	20.6µM*	-0.6
COc1ccc(N(C)S(=O)(=O)c2cccc(C(=O)NCC3CCCCC3)c2)cc1	0.0%	-12.2%	13µM*	-4.6%	23.1µM*	-50.2*
Cc1ccc2nc(Nc3nc(C(C)C)cc(=O)[nH]3)nc(C)c2c1	12.4%	·	·	·	·	·
CCc1cc(=O)oc2cc(C)cc(OCC(=O)N3CCC(C(=O)NC(C)C)(c4ccccc4)CC3)c12	10.9%	-26.9%	20.6µM*	-16.3%	23.1µM*	?
CN(Cc1ccccc1NC(=O)c1ccccc1C(F)(F)F)C1CCCCC1	8.8%	·	·	·	·	·
SMILES	ALOX12 inh	HT1080NT lethal	TDP1 cell noCPT	HT1080 IDH1KD tx	TDP1 cell CPT	IL-1B inflam inh
CCOC(=O)c1c(S(=O)(=O)N2CCN(c3cc(Cl)ccc3C)CC2)c(C)n(C)c1C	-9.4%	·	20.6µM*	·	?	·
Cc1ccc(S(=O)(=O)N2C[C@H]3[C@H]4C(=O)N(C5CCCCC5)C(=O)[C@H]4CC(=O)[C@H]3[C@@H]2c2cccc3ccccc23)cc1	?	?	-8.7%	7.5%	-6.6%	-14.0
O=C(NCc1ccccc1F)C1CCN(Cc2cc3ccccc3n2Cc2cccc(Cl)c2)CC1	?	·	23.1µM*	·	?	·
Cc1ccc(C)c(N2CCN(C(=O)C3CCN(c4nnc(N5CCCC5=O)s4)CC3)CC2)c1	0.0%	-3.7%	?	-2.9%	23.1µM*	?
Cc1cccc(-n2c(O)c(C=Nc3ccc4c(c3)OCO4)c3ccccc3c2=O)n1	0.0%	-0.2%	?	6.2%	?	?
O=C(CSc1ccc2nnc(-c3ccc(F)cc3)n2n1)N1CCCc2ccccc21	-0.4%	1.0%	16.4µM*	-7.0%	18.4µM*	-7.3
CCOC(=O)NC1CCCN(CC=C(C)C)C1 (stereo not drawn)	47.8%	·	·	·	·	·
O=C1c2ccccc2NC2CCCCC12 (stereo not drawn)	-0.8%[57.4 µM]	0.0%	23.1µM*	0.0%	?	15.8
CCCCC(=O)Nc1nnn(CCC)n1	2.2%	-8.8%	-3.6%	2.6%	-1.4%	-7.3
CC(NNC(=O)C(O)(c1ccccc1)c1ccccc1)c1ccccc1 (stereo not drawn)	7.9%	·	·	·	·	·
CC(=O)Oc1ccc(Oc2ccc(-c3noc(C)n3)cc2)cc1	3.3%	-3.0%	11.6µM*	-29.4%	20.6µM*	0.0
COc1cccc(-c2cc(C(=O)N3CCN(Cc4ccccc4)CC3)no2)c1	6.0%	6.1%	-15.7%	13.2%	-21.2%	10.5
CN=C1S/C(=C\c2sccc2C)C(=O)N1C	-26.5%	·	·	·	·	·
COc1cc(N=Nc2ccccc2C(=O)O)ccc1O	-11.6%	-4.2%	-24.3%	-8.1%	-14.2%	29.8
COc1cncc(CN2CCC3(CC2)OC(=O)N(Cc2csc(C)n2)C3(C)c2ccccc2)c1 (stereo not drawn)	30.1%	·	·	·	·	·
CONC(=O)Cn1c2ccccc2c(=O)c2ccccc21	0.0%	·	·	·	·	·
O=C(NC(NNc1ccc([N+](=O)[O-])cc1)(C(F)(F)F)C(F)(F)F)c1ccc(Cl)cc1	35.5µM*	-15.9%	29.1µM*	?	?	?
CCCCCC(=O)N1C[C@@H](n2cc(C3CC3)nn2)[C@H](O)C[C@@H]1c1ccc(OC)cc1	64.0%	-5.4%	?	-9.4%	?	21.6
O=C(CCNc1ccc(Cc2ccncc2)cc1)c1ccc([N+](=O)[O-])cc1	-6.2%	?	?	?	23.1µM*	-17.3
CCN1C(=O)c2cccc3c(S(=O)(=O)NCc4ccccc4)ccc1c23	10.8%	-5.7%[9.24 µM]	?	-3.7%	?	-26.2
